Results as given in the supplement of paper PMC11634586.
Counter-ions that a name gives are not always drawn.

Test system: NCI-H1688
Assay: inhibition of cell viability relative to untreated control (fraction); higher = stronger growth inhibition, active = 0.5 or more
Settings: 30 µM; 24 h
Method: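 Natural product library (TargetMol, 640 compounds) screened on NCI-H1688 SCLC cells at 30 µM for 24 h; viability by CCK-8 absorbance at 450 nm, normalised to untreated control and expressed as inhibition rate (fraction). Compounds with >50% reduction in viability were selected as hits.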

Structure (SMILES)	inhibition of cell viability
O=C(O)[C@H]1O[C@@H](Oc2cc3oc(-c4ccc(O)cc4)cc(=O)c3c(O)c2O)[C@H](O)[C@@H](O)[C@@H]1O [Breviscapin]	0.262 (inactive)
CC(=O)O[C@H]1C[C@@]2(C)[C@@H](C[C@@H](O)[C@H]3[C@@]4(C)CC[C@@H](O)[C@@H](C)[C@@H]4CC[C@@]32C)/C1=C(\CCC=C(C)C)C(=O)O [Fusidine]	-0.0194 (inactive)
CC(=O)O[C@H]1C(=O)[C@@]2(C)[C@H]([C@H](OC(=O)c3ccccc3)[C@]3(O)C[C@H](OC(=O)[C@H](O)[C@@H](NC(=O)c4ccccc4)c4ccccc4)C(C)=C1C3(C)C)[C@]1(OC(C)=O)CO[C@@H]1C[C@@H]2O [Paclitaxel]	0.555 (active)
C=C(C)[C@@H]1CC[C@]2(C(=O)O)CC[C@]3(C)[C@H](CC[C@@H]4[C@@]5(C)CC[C@H](O)C(C)(C)[C@@H]5CC[C@]43C)[C@@H]12 [Betulinic acid]	0.622 (active)
CC(C)[C@H](NC(=O)[C@H](CC(=O)O)NC(=O)[C@H](CCCCN)NC(=O)[C@@H](N)CCCN=C(N)N)C(=O)N[C@@H](Cc1ccc(O)cc1)C(=O)O [Thymopentin]	0.0248 (inactive)
O=Cc1ccc(O)c(O)c1 [Protocatechualdehyde]	0.314 (inactive)
COc1ccc2cc3[n+](cc2c1OC)CCc1cc2c(cc1-3)OCO2 [Berberine hydrochloride]	-0.108 (inactive)
C[N+](C)(C)CC(=O)O [Betaine]	0.299 (inactive)
CC1(C)CCC[C@](C)([C@H]2CC[C@]3(C)[C@@H]2[C@H](O)C[C@@H]2[C@@]4(C)CC[C@H](O)C(C)(C)[C@@H]4CC[C@]23C)O1 [Panaxadiol]	-0.0255 (inactive)
C[C@]12CC[C@@H]3c4ccc(O)cc4CC[C@H]3[C@@H]1C[C@@H](O)[C@@H]2O [Estriol]	0.0233 (inactive)
COc1ccc(-c2cc(=O)c3c(OC)c(OC)c(OC)c(OC)c3o2)cc1 [Tangeretin]	0.299 (inactive)
NCCCC(=O)O [4-Aminobutyric acid]	-0.231 (inactive)
C[C@@H]1C(=O)O[C@H]2C[C@@]34[C@H]5C[C@@H](C(C)(C)C)[C@]36[C@@H](OC(=O)[C@@H]6O)O[C@@]4(C(=O)O5)[C@]21O [Ginkgolide A]	-0.028 (inactive)
CC(C)c1cc(C(C)C)c(CC(=O)NS(=O)(=O)Oc2c(C(C)C)cccc2C(C)C)c(C(C)C)c1 [Avasimibe]	0.757 (active)
COC(=O)C1=CO[C@@H](O[C@@H]2O[C@H](CO)[C@@H](O)[C@H](O)[C@H]2O)[C@@H]2C(CO)=CC[C@H]12 [Geniposide]	0.00243 (inactive)
O=C1c2c(O)cccc2C([C@@H]2O[C@H](CO)[C@@H](O)[C@H](O)[C@H]2O)c2cc(CO)cc(O)c21 (stereo not given in full) [Aloin]	-0.014 (inactive)
C=C1C(=O)[C@]23[C@H](CC[C@@H]1[C@@H]2O)[C@]12CO[C@@]3(O)[C@H](O)[C@H]1C(C)(C)CC[C@@H]2O [Rubescensin A]	0.984 (active)
CC1(C)CC[C@]2(C(=O)O)CC[C@]3(C)C(=CC[C@@H]4[C@@]5(C)CC[C@H](O)C(C)(C)[C@@H]5CC[C@]43C)[C@@H]2C1 [Oleanolic Acid]	0.0195 (inactive)
COc1cc(C2Oc3cc([C@H]4Oc5cc(O)cc(O)c5C(=O)[C@@H]4O)ccc3OC2CO)ccc1O (stereo not given in full) [Silibinin]	0.0271 (inactive)
O=c1ccc2ccccc2o1 [Coumarin]	-0.151 (inactive)

Structure (SMILES)	inhibition of cell viability
CC1(C)[C@@H](O[C@H]2O[C@H](C(=O)O)[C@@H](O)[C@H](O)[C@H]2O[C@@H]2O[C@H](C(=O)O)[C@@H](O)[C@H](O)[C@H]2O)CC[C@]2(C)[C@H]3C(=O)C=C4[C@@H]5C[C@@](C)(C(=O)O)CC[C@]5(C)CC[C@@]4(C)[C@]3(C)CC[C@@H]12 [Monoammonium glycyrrhizinate]	0.346 (inactive)
COc1ccc(C(C)=O)c(O)c1 [Paeonol]	0.0334 (inactive)
C/C=C(/C)C(=O)O[C@H]1[C@H](OC(C)=O)[C@@]2(CO)C(CC1(C)C)C1=CCC3[C@@]4(C)CCC(O[C@@H]5O[C@H](C(=O)O)[C@@H](O[C@@H]6O[C@H](CO)[C@@H](O)[C@H](O)[C@H]6O)[C@H](O)[C@H]5O[C@@H]5O[C@H](CO)[C@@H](O)[C@H](O)[C@H]5O)[C@](C)(CO)C4CC[C@@]3(C)[C@]1(C)C[C@H]2O.C/C=C(\C)C(=O)O[C@H]1[C@H](OC(C)=O)[C@@]2(CO)C(CC1(C)C)C1=CCC3[C@@]4(C)CCC(O[C@@H]5O[C@H](C(=O)O)[C@@H](O[C@@H]6O[C@H](CO)[C@@H](O)[C@H](O)[C@H]6O)[C@H](O)[C@H]5O[C@@H]5O[C@H](CO)[C@@H](O)[C@H](O)[C@H]5O)[C@](C)(CO)C4CC[C@@]3(C)[C@]1(C)C[C@H]2O (stereo not given in full) [Escin]	0.982 (active)
CC[C@H](C)C(=O)O[C@H]1C[C@@H](C)C=C2C=C[C@H](C)[C@H](CC[C@@H]3C[C@@H](O)CC(=O)O3)[C@H]21 [Lovastatin]	0.836 (active)
O=C(O)c1cc(O)c(O)c(O)c1 [Gallic acid]	0.44 (inactive)
N[C@@H](Cc1c[nH]c2ccc(O)cc12)C(=O)O [5-hydroxytryptophan (5-HTP)]	-0.0946 (inactive)
CC[C@H]1OC(=O)[C@H](C)[C@@H](O[C@H]2C[C@@](C)(OC)[C@@H](O)[C@H](C)O2)[C@H](C)[C@@H](O[C@@H]2O[C@H](C)C[C@H](N(C)C)[C@H]2O)[C@](C)(O)C[C@@H](C)C(=O)[C@H](C)[C@@H](O)[C@]1(C)O [Erythromycin]	0.0155 (inactive)
C[C@H]1[C@H](C)CC[C@]2(C(=O)O)CC[C@]3(C)C(=CC[C@@H]4[C@@]5(C)C[C@@H](O)[C@H](O)[C@@](C)(CO)[C@@H]5[C@H](O)C[C@]43C)[C@H]12 [Madecassic acid]	-0.00715 (inactive)
CC[C@H](CC[C@@H](C)[C@H]1CC[C@H]2[C@@H]3CC=C4C[C@@H](O)CC[C@]4(C)[C@H]3CC[C@]12C)C(C)C [Beta-Sitosterol]	0.185 (inactive)
C[C@H]1COC2=C1C(=O)C(=O)c1c2ccc2c1CCCC2(C)C [Cryptotanshinone]	1 (active)
COc1cc(CNC(=O)CCCC/C=C/C(C)C)ccc1O [Capsaicin]	0.0438 (inactive)
OC[C@H]1OC(O)[C@@H](O)[C@@H](O)[C@@H]1O (stereo not given in full) [Mannose]	0.0629 (inactive)
C[C@H](CCC(=O)O)[C@H]1CC[C@H]2[C@@H]3CC[C@@H]4C[C@H](O)CC[C@]4(C)[C@H]3C[C@H](O)[C@]12C [Deoxycholic acid]	-0.113 (inactive)
OCc1ccccc1O[C@@H]1O[C@H](CO)[C@@H](O)[C@H](O)[C@H]1O	-0.21 (inactive)
O=C(O)c1cccnc1 [Nicotinic acid]	0.0212 (inactive)
CC[C@@H]1C(=O)OC[C@@H]1Cc1cncn1C [Pilocarpine nitrate]	-0.128 (inactive)
COc1ccc([C@@H]2CC(=O)c3c(O)cc(O[C@@H]4O[C@H](CO[C@@H]5O[C@@H](C)[C@H](O)[C@@H](O)[C@H]5O)[C@@H](O)[C@H](O)[C@H]4O)cc3O2)cc1O [Hesperidin]	0.0198 (inactive)
CC(C)=CC[C@@H](O)C1=CC(=O)c2c(O)ccc(O)c2C1=O [Shikonin]	0.956 (active)
C[C@]12CCC(=O)C=C1CC[C@@H]1[C@@H]2C(=O)C[C@@]2(C)[C@H]1CC[C@]2(O)C(=O)CO [Cortisone]	-0.215 (inactive)
CN[C@@H]1[C@H](O)[C@H](NC)[C@H]2O[C@@]3(O)C(=O)C[C@@H](C)O[C@H]3O[C@@H]2[C@H]1O [Spectinomycin dihydrochloride]	0.186 (inactive)
